Results filed as inconclusive are left out. Calls of active or inactive are those of the source. Calls come from the whole dose curve; as a rule, active = well fitted curve in the direction sought with a large enough effect; inconclusive = small, poorly fitted or top-dose-only effect, or another doubt; inactive = no such curve, though single readings can be large; an effect the other way counts as inactive or inconclusive.
How the values were obtained:
[1] = NS1 protein of Zika virus - qHTS assay to identify small molecule inhibitors in human HEK 293 cells (AID 1347053);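 note: series mostly up to about 46 µM; plate controls were infected untreated cells for no effect and uninfected cells for full effect; nearly all actives have a fitted effect of over 55% in size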
Procedure, shortened: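 Readout was TR-FRET using paired anti-NS1 antibodies after 24 h infection of HEK 293 cells with ZIKV MR766 (MOI = 0.5). Compound preceded virus by 1 h; reduced signal reflects lower NS1 expression.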

[2] = qHTS of pediatric cancer cell lines to identify multiple opportunities for drug repurposing: Primary screen for TC32 cells (AID 1347089); note: % is set by controls: 0 for no effect and ±100 for the full control effect; nearly all actives have a fitted effect of over 60% in size
Procedure, shortened: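 qHTS, TC32, 48 h drug treatment, CellTiter-Glo luminescence as a proxy for metabolically active cells; primary top concentration 46 µM (MIPE 11-pt, NPC 8-pt); confirmatory 11-pt.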

[3] = qHTS of pediatric cancer cell lines to identify multiple opportunities for drug repurposing: Primary screen for DAOY cells (AID 1347090);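 note: series mostly up to about 46 µM; plate controls were DMSO for no effect and bortezomib for full effect; nearly all actives have a fitted effect of over 55% in size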
Procedure, shortened: (§1)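 Eight- or eleven-point concentration series, 48 h treatment at 37 degrees C in growth media; readout CellTiter-Glo luminescence. Potency and efficacy were taken from the concentration-response curves.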

[4] = qHTS of pediatric cancer cell lines to identify multiple opportunities for drug repurposing: Primary screen for SJ-GBM2 cells (AID 1347091);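 note: plate controls were DMSO neutral control for no effect and bortezomib for full effect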
Procedure, shortened: as §1

[5] = qHTS of pediatric cancer cell lines to identify multiple opportunities for drug repurposing: Primary screen for A673 cells (AID 1347092); note: % is set by controls: 0 for no effect and ±100 for the full control effect; nearly all actives have a fitted effect of over 45% in size
Procedure, shortened: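 Luminescence from CellTiter-Glo, taken after 15 min at room temperature, served as the proxy for metabolically active cells following 48 h treatment. Both potency and efficacy were taken from curves fitted to the titration data.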

[6] = qHTS of pediatric cancer cell lines to identify multiple opportunities for drug repurposing: Primary screen for SK-N-MC cells (AID 1347093);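 note: series mostly up to about 46 µM; plate controls were DMSO neutral control for no effect and bortezomib for full effect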
Procedure, shortened: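 Metabolically active cells were quantified by ATP-dependent luminescence (CellTiter-Glo, 15 min at room temperature) following 48 h treatment. Cells had been plated at 500-1,000 per well and settled for 5 h beforehand.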

[7] = qHTS of pediatric cancer cell lines to identify multiple opportunities for drug repurposing: Primary screen for BT-37 cells (AID 1347094);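 note: series mostly up to about 57 µM; plate controls were DMSO for no effect and bortezomib for full effect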
Procedure, shortened: (§2)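 Luminescence from CellTiter-Glo served as readout of metabolically active cells after 48 h compound exposure. Titrations: MIPE 11-point, from 0.78 nM; NPC 8-point, from 0.59 nM (final). Concentration-response curves came straight from the primary screen.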

[8] = qHTS of pediatric cancer cell lines to identify multiple opportunities for drug repurposing: Primary screen for NB-EBc1 cells (AID 1347095);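 note: plate controls were DMSO neutral control for no effect and bortezomib for full effect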
Procedure, shortened: as §2

[9] = qHTS of pediatric cancer cell lines to identify multiple opportunities for drug repurposing: Primary screen for U-2 OS cells (AID 1347096);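 note: plate controls were DMSO wells for no effect and bortezomib positive control wells for full effect; nearly all actives have a fitted effect of over 50% in size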
Procedure, shortened: (§3)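 Cells (500-1,000/well) in growth media were settled 5 h at 37 degrees C, then given compounds for 48 h. Viability was read as CellTiter-Glo luminescence. Primary runs used MIPE at 11 points (0.78 nM-46 µM) and NPC at 8 points (0.59 nM-46 µM); follow-ups used 11 points.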

[10] = qHTS of pediatric cancer cell lines to identify multiple opportunities for drug repurposing: Primary screen for Saos-2 cells (AID 1347097); note: % is set by controls: 0 for no effect and ±100 for the full control effect; nearly all actives have a fitted effect of over 40% in size
Procedure, shortened: as §2

[11] = qHTS of pediatric cancer cell lines to identify multiple opportunities for drug repurposing: Primary screen for SK-N-SH cells (AID 1347098);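 note: DMSO served as neutral control and bortezomib at 2.3 µM as positive control; % is set by controls: 0 for no effect and ±100 for the full control effect; nearly all actives have a fitted effect of over 65% in size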
Procedure, shortened: (§4)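 Cells (500-1,000/well) rested 5 h, then received compounds for 48 h; metabolically active cells were measured by CellTiter-Glo luminescence. Final concentrations spanned up to 46 µM (MIPE, 11-point) or 0.59 nM-46 µM (NPC, 8-point) in primary screens, 11-point in follow-ups.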

[12] = qHTS of pediatric cancer cell lines to identify multiple opportunities for drug repurposing: Primary screen for NB1643 cells (AID 1347099);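 note: plate controls were DMSO neutral control for no effect and bortezomib positive control for full effect; nearly all actives have a fitted effect of over 50% in size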
Procedure, shortened: as §2

[13] = qHTS of pediatric cancer cell lines to identify multiple opportunities for drug repurposing: Primary screen for LAN-5 cells (AID 1347100);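 note: plate controls were DMSO neutral control for no effect and bortezomib positive control for full effect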
Procedure, shortened: as §3

[14] = qHTS of pediatric cancer cell lines to identify multiple opportunities for drug repurposing: Primary screen for BT-12 cells (AID 1347101);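 note: plate controls were DMSO for no effect and bortezomib positive control for full effect; nearly all actives have a fitted effect of over 25% in size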
Procedure, shortened: as §4

CC(=O)CCC(=O)O
inactive: Potency [1] | Potency [2] | Potency [3] | Potency [4] | Potency [5] | Potency [6] | Potency [7] | Potency [8] | Potency [9] | Potency [10] | Potency [11] | Potency [12] | Potency [13] | Potency [14]

O=C1O[C@H]([C@@H](O)CO)C(O)=C1O
inactive: Potency [1] | Potency [2] | Potency [3] | Potency [4] | Potency [5] | Potency [6] | Potency [7] | Potency [8] | Potency [9] | Potency [10] | Potency [11] | Potency [12] | Potency [13] | Potency [14]

NC(=O)c1ncn([C@@H]2O[C@H](CO)[C@@H](O)[C@H]2O)c1N
inactive: Potency [1] | Potency [2] | Potency [3] | Potency [4] | Potency [5] | Potency [6] | Potency [7] | Potency [8] | Potency [9] | Potency [10] | Potency [11] | Potency [12] | Potency [13] | Potency [14]

Cc1ccc(C(C)C)cc2c(C)ccc1-2
inactive: Potency [1] | Potency [2] | Potency [3] | Potency [4] | Potency [5] | Potency [6] | Potency [7] | Potency [8] | Potency [9] | Potency [10] | Potency [11] | Potency [12] | Potency [13] | Potency [14]

O=C(O)CC(O)C(=O)O (configuration not stated)
inactive: Potency [1] | Potency [2] | Potency [3] | Potency [4] | Potency [5] | Potency [6] | Potency [7] | Potency [8] | Potency [9] | Potency [10] | Potency [11] | Potency [12] | Potency [13] | Potency [14]

C[C@@H]1CN(c2c(F)c(F)c3c(=O)c(C(=O)O)cn(C4CC4)c3c2F)C[C@H](C)N1
inactive: Potency [1] | Potency [2] | Potency [3] | Potency [4] | Potency [5] | Potency [6] | Potency [7] | Potency [8] | Potency [9] | Potency [10] | Potency [11] | Potency [12] | Potency [13] | Potency [14]

COc1ccc2cc1Oc1cc3c(cc1OC)CC[N+](C)(C)[C@H]3Cc1ccc(cc1)Oc1c(OC)c(OC)cc3c1[C@@H](C2)[N+](C)(C)CC3
inactive: Potency [1] | Potency [2] | Potency [3] | Potency [4] | Potency [5] | Potency [6] | Potency [7] | Potency [8] | Potency [9] | Potency [10] | Potency [11] | Potency [12] | Potency [13] | Potency [14]

CCCc1c(OCCCCc2nn[nH]n2)ccc(C(C)=O)c1O
inactive: Potency [1] | Potency [2] | Potency [3] | Potency [4] | Potency [5] | Potency [6] | Potency [7] | Potency [8] | Potency [9] | Potency [10] | Potency [11] | Potency [12] | Potency [14]

O=S(=O)(O)NC1CCCCC1
inactive: Potency [1] | Potency [2] | Potency [3] | Potency [4] | Potency [5] | Potency [6] | Potency [7] | Potency [8] | Potency [9] | Potency [10] | Potency [11] | Potency [12] | Potency [13] | Potency [14]

CC(C)(O)c1ccccc1CC[C@@H](SCC1(CC(=O)O)CC1)c1cccc(/C=C/c2ccc3ccc(Cl)cc3n2)c1
inactive: Potency [1] | Potency [2] | Potency [3] | Potency [4] | Potency [5] | Potency [6] | Potency [7] | Potency [8] | Potency [9] | Potency [10] | Potency [11] | Potency [12] | Potency [13] | Potency [14]

CC(=O)Nc1ccc(/C=N/NC(N)=S)cc1
inactive: Potency [1] | Potency [2] | Potency [3] | Potency [4] | Potency [5] | Potency [6] | Potency [7] | Potency [8] | Potency [9] | Potency [10] | Potency [11] | Potency [12] | Potency [13] | Potency [14]

C/C(=C(\CCOP(=O)(O)O)SC(=O)c1ccccc1)N(C=O)Cc1cnc(C)nc1N
inactive: activity change, negative = inhibition [1] 3.35% [at 4.81 µM] | activity change, negative = cytotoxic [2] 9.22% [at 4.81 µM] | activity change, negative = cytotoxic [3] 7.92% [at 4.84 µM] | activity change, negative = cytotoxic [4] 25.6% [at 4.84 µM] | activity change, negative = cytotoxic [5] -0.171% [at 4.84 µM] | activity change, negative = cytotoxic [6] -16.7% [at 4.84 µM] | activity change, negative = cytotoxic [7] 17.3% [at 6.03 µM] | activity change, negative = cytotoxic [8] 16.5% [at 4.84 µM] | activity change, negative = cytotoxic [10] -7.29% [at 4.84 µM] | activity change, negative = cytotoxic [11] -2.92% [at 6 µM] | activity change, negative = cytotoxic [12] 16.8% [at 4.84 µM] | activity change, negative = cytotoxic [13] 5.99% [at 4.84 µM] | activity change, negative = cytotoxic [14] 9.87% [at 6.03 µM]

Cc1cc(O)cc2c1O[C@](C)(CCC[C@H](C)CCC[C@H](C)CCCC(C)C)CC2
inactive: Potency [1] | Potency [2] | Potency [3] | Potency [4] | Potency [6] | Potency [7] | Potency [8] | Potency [9] | Potency [10] | Potency [11] | Potency [12] | Potency [13] | Potency [14]

CCCCN1CCCC[C@H]1C(=O)Nc1c(C)cccc1C
inactive: Potency [1] | Potency [2] | Potency [3] | Potency [4] | Potency [6] | Potency [7] | Potency [8] | Potency [9] | Potency [10] | Potency [11] | Potency [12] | Potency [13] | Potency [14]

— PubChem BioAssay (NCATS)
